Inconclusive results are not listed. The source made the active and inactive calls. Unless noted, calls come from the whole dose curve; as a rule, active = well fitted curve in the direction sought with a large enough effect in the repeat runs; inconclusive = weak or mixed curves; inactive = no such curve, though single readings can be large; an effect the other way counts as inactive or inconclusive.
What was measured:
[1] = qHTS assay to identify small molecule agonists of the peroxisome proliferator-activated receptor delta (PPARd) signaling pathway - cell viability counter screen (AID 743211); note: nearly all actives have a fitted effect of over 55% in size
How it was run: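 Viability of GeneBLAzer PPARd UAS-bla HEK293H cells was assessed after 17 h compound incubation at 37C, using CellTiter-Glo reagent added after the reporter read and luminescence recorded 30 min later.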

[2] = biological target: Peroxisome proliferator-activated receptor delta (Homo sapiens) (UniProt Q03181); assay: qHTS assay to identify small molecule agonists of the peroxisome proliferator-activated receptor delta (PPARd) signaling pathway (AID 743212; calls by dose curve)
Chain of Peroxisome proliferator-activated receptor delta (Homo sapiens) (Q03181 whole entry, looked up): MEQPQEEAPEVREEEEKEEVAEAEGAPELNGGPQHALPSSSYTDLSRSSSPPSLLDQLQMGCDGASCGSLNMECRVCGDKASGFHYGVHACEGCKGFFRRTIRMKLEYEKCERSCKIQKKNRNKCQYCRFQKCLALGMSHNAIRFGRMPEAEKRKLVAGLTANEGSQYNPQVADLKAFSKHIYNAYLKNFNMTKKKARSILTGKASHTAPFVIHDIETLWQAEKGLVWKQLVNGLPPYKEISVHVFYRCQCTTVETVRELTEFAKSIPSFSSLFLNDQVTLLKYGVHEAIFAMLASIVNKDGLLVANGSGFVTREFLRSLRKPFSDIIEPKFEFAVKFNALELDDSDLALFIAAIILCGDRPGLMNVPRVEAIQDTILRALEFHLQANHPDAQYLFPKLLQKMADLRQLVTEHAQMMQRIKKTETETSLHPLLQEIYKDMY
How it was run: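 Tox21 library screened in GeneBLAzer PPARd UAS-bla HEK293H cells. After compound treatment at 37 C, a FRET-based beta-lactamase substrate was applied for 2 h and fluorescence recorded.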

[3] = qHTS assay to identify small molecule antagonists of the peroxisome proliferator-activated receptor delta (PPARd) signaling pathway - cell viability counter screen (AID 743213); note: nearly all actives have a fitted effect of over 50% in size
How it was run: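 PPARd-bla HEK293H cells (3000/well) got compound plus 300 nM L165041 agonist for 17 h at 37 C. Viability in the same wells came from CellTiter-Glo luminescence after 30 min at room temperature.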

[4] = biological target: Peroxisome proliferator-activated receptor delta (Homo sapiens) (UniProt Q03181); assay: qHTS assay to identify small molecule antagonists of the peroxisome proliferator-activated receptor delta (PPARd) signaling pathway (AID 743215; active = well fitted inhibition curve with a large enough effect in the signal ratio in the repeat runs, not every such curve was filed as active; the % refers to the signal ratio;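 note: cells stimulated with agonist L165041 at 300 nM final during compound exposure; series mostly up to about 62 µM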)
How it was run: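 Plated HEK293H PPARd-bla cells rested 5 h at 37 C and 5% CO2. Compound, then agonist L165041 at 300 nM final, was added; 17 h at 37 C followed. Substrate loading, 2 h room temperature, fluorescence measured.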

[5] = biological target: Bile acid receptor (Homo sapiens) (UniProt Q96RI1); assay: qHTS assay to identify small molecule antagonists of the farnesoid-X-receptor (FXR) signaling pathway (AID 743217; active = well fitted inhibition curve with a large enough effect in the signal ratio in the repeat runs, not every such curve was filed as active; the % refers to the signal ratio)
Chain of Bile acid receptor (Homo sapiens) (Q96RI1 whole entry, looked up): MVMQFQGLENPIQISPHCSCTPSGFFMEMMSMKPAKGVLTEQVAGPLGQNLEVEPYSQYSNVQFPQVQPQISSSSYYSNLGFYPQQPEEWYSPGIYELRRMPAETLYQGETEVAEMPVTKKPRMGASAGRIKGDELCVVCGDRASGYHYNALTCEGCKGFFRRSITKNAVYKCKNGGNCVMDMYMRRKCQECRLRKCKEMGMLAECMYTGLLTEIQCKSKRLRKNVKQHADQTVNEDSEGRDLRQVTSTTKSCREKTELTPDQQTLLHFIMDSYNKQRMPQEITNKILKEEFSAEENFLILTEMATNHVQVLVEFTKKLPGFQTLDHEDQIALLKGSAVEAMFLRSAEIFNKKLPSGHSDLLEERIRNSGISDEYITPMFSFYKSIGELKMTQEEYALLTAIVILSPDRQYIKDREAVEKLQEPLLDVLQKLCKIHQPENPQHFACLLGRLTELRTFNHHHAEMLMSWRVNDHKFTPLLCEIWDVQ
How it was run: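 Screen of the Tox21 10K library in quantitative HTS format using FXR-UAS-bla HEK 293T reporter cells. Agonist chenodeoxycholic acid, 50 uM final, added with compounds; 16 h incubation at 37 °C; beta-lactamase FRET fluorescence measured.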

[6] = biological target: Bile acid receptor (Homo sapiens) (UniProt Q96RI1); assay: qHTS assay to identify small molecule agonists of the farnesoid-X-receptor (FXR) signaling pathway (AID 743220; active = well fitted activation curve with a large enough effect in the signal ratio in the repeat runs, not every such curve was filed as active; the % refers to the signal ratio)
How it was run: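 FXR-UAS-bla HEK 293T cells carrying a UAS-driven beta-lactamase reporter were plated for 5 h at 37C/5% CO2, then exposed to DMSO-dissolved Tox21 10K compounds for 16 h at 37C. A LiveBLAzer B/G FRET substrate was loaded for 2 h at room temperature before fluorescence reading.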

[7] = qHTS assay to identify small molecule antagonists of the farnesoid-X-receptor (FXR) signaling pathway - cell viability counter screen (AID 743221; active = well fitted cell-killing curve with a large enough effect in the repeat runs, not every such curve was filed as active; note: nearly all actives have a fitted effect of over 50% in size)
How it was run: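 Quantitative HTS of the Tox21 10K library run in parallel with the beta-lactamase reporter read. HEK 293T cells carrying a UAS-driven bla reporter got compound and 50 uM CDCA (final) for 16 h; ATP-based luminescence followed.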

[8] = biological target: Vitamin D3 receptor (Homo sapiens) (UniProt P11473); assay: qHTS assay to identify small molecule agonists of the vitamin D receptor (VDR) signaling pathway (AID 743222; calls by dose curve)
Chain of Vitamin D3 receptor (Homo sapiens) (P11473 whole entry, looked up): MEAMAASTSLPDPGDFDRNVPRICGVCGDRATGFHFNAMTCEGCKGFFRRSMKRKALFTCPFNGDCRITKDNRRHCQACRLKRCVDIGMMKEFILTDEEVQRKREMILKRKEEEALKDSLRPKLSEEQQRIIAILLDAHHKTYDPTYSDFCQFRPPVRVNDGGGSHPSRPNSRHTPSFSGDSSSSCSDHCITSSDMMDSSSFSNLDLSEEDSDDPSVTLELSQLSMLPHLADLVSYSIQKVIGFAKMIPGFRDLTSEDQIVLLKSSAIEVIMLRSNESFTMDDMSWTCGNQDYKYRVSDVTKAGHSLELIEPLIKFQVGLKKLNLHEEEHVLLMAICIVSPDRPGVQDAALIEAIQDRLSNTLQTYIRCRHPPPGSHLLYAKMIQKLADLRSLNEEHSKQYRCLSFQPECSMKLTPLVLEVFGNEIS
How it was run: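 Fluorescence from cleaved LiveBLAzer B/G FRET substrate served as readout. VDR-bla cells had been treated 16 h at 37C with test compounds in DMSO, following a 4 h settling period, and substrate was loaded for 2 h at RT.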

[9] = qHTS assay to identify small molecule agonists of the farnesoid-X-receptor (FXR) signaling pathway - cell viability counter screen (AID 743218); note: nearly all actives have a fitted effect of over 45% in size
How it was run: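 Viability of FXR-bla HEK 293T cells is measured by ATP-based CellTiter-Glo luminescence following 16 h compound treatment at 37 C and a prior 2 h room-temperature beta-lactamase substrate step.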

[10] = biological target: Vitamin D3 receptor (Homo sapiens) (UniProt P11473); assay: qHTS assay to identify small molecule antagonists of the vitamin D receptor (VDR) signaling pathway (AID 743223; active = well fitted inhibition curve with a large enough effect in the signal ratio in the repeat runs, not every such curve was filed as active; the % refers to the signal ratio)
How it was run: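 Fluorescence from LiveBLAzer B/G FRET substrate, read after 2 h at room temperature, reflects beta-lactamase reporter activity in VDR-bla cells treated 16 h at 37C with compounds and agonist 1alpha,25-dihydroxyvitamin D3 (3 nM final).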
% is set by controls: 0 for no effect and ±100 for the full control effect.

CC(C)(C)NCCNC(C)(C)C
inactive: Potency [1] | outcome [2] | Potency [3] | Potency [4] | outcome [5] | outcome [6] | Potency [7] | outcome [8]

C=CCOCC(CC)(CO)COCC=C
inactive: Potency [1] | outcome [2] | Potency [3] | Potency [4] | Potency [9] | Potency [7]

NC(CSCC(=O)O)C(=O)O (stereo not drawn)
inactive: Potency [1] | outcome [2] | Potency [3] | Potency [4] | outcome [5] | outcome [6] | Potency [7] | outcome [8] | outcome [10]

Cn1cc(S(C)=O)c(=O)c2ccc(F)cc21 (stereo not drawn)
inactive: Potency [1] | outcome [2] | Potency [3] | Potency [4] | outcome [5] | outcome [6] | Potency [7] | outcome [8]

CO[Si](CCCOCC1CO1)(OC)OC (stereo not drawn)
inactive: Potency [1] | outcome [2] | Potency [3] | Potency [4] | Potency [9] | outcome [6] | Potency [7] | outcome [8]

CC(NC(CCc1ccccc1)C(=O)O)C(=O)N1C(=O)N(C)CC1C(=O)O (stereo not drawn)
inactive: Potency [1] | outcome [2] | Potency [3] | Potency [4] | outcome [5] | outcome [6] | Potency [7] | outcome [8] | outcome [10]

Nc1ccccc1S(=O)(=O)O
inactive: Potency [1] | outcome [2] | Potency [3] | Potency [4] | Potency [9] | Potency [7] | outcome [8] | outcome [10]

ClC(Cl)(Br)Br
inactive: Potency [1] | outcome [2] | Potency [3] | Potency [4] | Potency [9] | Potency [7] | outcome [8] | outcome [10]

Cc1[nH]c(=O)c(C#N)cc1-c1ccc2nccn2c1
inactive: Potency [1] | outcome [2] | Potency [3] | Potency [4] | Potency [9] | Potency [7] | outcome [8] | outcome [10]

NC(=O)c1ccc([N+](=O)[O-])cc1
inactive: Potency [1] | outcome [2] | Potency [3] | Potency [4] | Potency [9] | Potency [7] | outcome [8]

CC(C)NC(=O)NC(C)C
inactive: Potency [1] | outcome [2] | Potency [3] | Potency [4] | outcome [5] | outcome [6] | Potency [7] | outcome [8]

CC(C(=O)O)c1ccc(CC2CCCC2=O)cc1 (stereo not drawn)
inactive: Potency [1] | outcome [2] | Potency [3] | Potency [4] | Potency [9] | outcome [6] | Potency [7] | outcome [10]

COC(=O)c1ccc(C)cc1C1=NC(C)(C(C)C)C(=O)N1 (stereo not drawn)
inactive: Potency [1] | outcome [2] | Potency [3] | Potency [4] | Potency [9] | Potency [7] | outcome [8]

CC(C)(C)c1nnc(NS(=O)(=O)c2ccccc2)s1
inactive: Potency [1] | outcome [2] | Potency [3] | Potency [4] | Potency [9] | Potency [7] | outcome [8] | outcome [10]

O=Cc1cccc([N+](=O)[O-])c1
inactive: Potency [1] | outcome [2] | Potency [3] | Potency [4] | Potency [9] | Potency [7] | outcome [8] | outcome [10]

CCCCCCCCCCCCCC=O
inactive: activity change, negative = cytotoxicity [1] 7.31% [at 5.95 µM] | activation [2] 0.125% [at 5.95 µM] | viability change, negative = cytotoxic [3] -6.97% [at 6.26 µM] | ratio activity, negative = inhibition [4] -0.712% [at 6.26 µM] | viability change, negative = cytotoxic [9] 0% [at 5.95 µM] | activity change, negative = cytotoxicity [7] -2.35% [at 5.95 µM]

O=C(O)COc1nn(Cc2ccccc2)c2ccccc12
inactive: Potency [1] | outcome [2] | Potency [3] | Potency [4] | Potency [9] | Potency [7]

OC[C@]1(O)OC[C@@H](O)[C@H](O)[C@@H]1O
inactive: Potency [1] | outcome [2] | Potency [3] | Potency [4] | Potency [7] | outcome [8]

Cc1cccc(C)c1NC(=O)C(C)N (stereo not drawn)
inactive: Potency [1] | outcome [2] | Potency [3] | Potency [4] | Potency [7] | outcome [8] | outcome [10]

Cc1c(O)cccc1O
inactive: Potency [1] | outcome [2] | Potency [3] | outcome [5] | Potency [9] | outcome [6] | Potency [7] | outcome [10]

O=C(O)CN(CCOCCOCCN(CC(=O)O)CC(=O)O)CC(=O)O
inactive: activity change, negative = cytotoxicity [1] 8.22% [at 0.55 µM] | activation [2] -2.28% [at 0.55 µM] | viability change, negative = cytotoxic [3] 5.18% [at 0.575 µM] | ratio activity, negative = inhibition [4] 6.3% [at 0.575 µM] | viability change, negative = cytotoxic [9] -1.35% [at 0.55 µM] | activity change, negative = cytotoxicity [7] -3.69% [at 0.55 µM] | activity change, negative = inhibition [10] 2.94% [at 0.628 µM]

COC(=O)CC(C)=O
inactive: Potency [1] | outcome [2] | Potency [3] | Potency [4] | Potency [7]

O=C1CCCCCCCCCCCN1
inactive: Potency [1] | outcome [2] | Potency [3] | Potency [4] | Potency [7] | outcome [8] | outcome [10]

CC(=O)Nc1c(I)cc(I)c(C(=O)O)c1I
inactive: Potency [1] | outcome [2] | Potency [3] | Potency [4] | Potency [9] | Potency [7] | outcome [10]

CCCCCOC(=O)CCCCC
inactive: Potency [1] | outcome [2] | Potency [3] | Potency [4] | Potency [7] | outcome [10]

O=c1[nH]c(=O)n([C@H]2C[C@H](O)[C@@H](CO)O2)cc1I
inactive: Potency [1] | outcome [2] | Potency [3] | Potency [4] | Potency [7] | outcome [8] | outcome [10]

Cn1c(N)c(N=O)c(=O)n(C)c1=O
inactive: Potency [1] | outcome [2] | Potency [3] | Potency [4] | Potency [9] | Potency [7] | outcome [10]

CC(=O)OCC(=O)[C@@]1(O)CC[C@H]2[C@@H]3CCC4=CC(=O)CC[C@]4(C)[C@H]3C(=O)C[C@@]21C
inactive: Potency [1] | outcome [2] | Potency [3] | Potency [9]

Cc1c(NC(C)C)c(=O)n(-c2ccccc2)n1C
inactive: Potency [1] | outcome [2] | Potency [3] | Potency [4] | Potency [7] | outcome [10]

CN(C(=O)c1c(O)c2ccccc2n(C)c1=O)c1ccccc1
inactive: Potency [1] | outcome [2] | Potency [3] | Potency [4] | Potency [7] | outcome [8]

Reference: PubChem BioAssay (Tox21)
